Laboratory results published in PubChem BioAssay AID1159580 (chemical genetic matrix, 2015).
In all, about 5,500 compounds went through this assay and about 2,000 (36%) were called active. Inconclusive results (about 18%) are left out. Cut-off read from the data, not from the text of the source: active = normalized growth mostly below about 0.91 (no sharp cut-off); inconclusive = no clear call, values can overlap the other calls; inactive = mostly above about 0.92. The list shows a part of the results.

Assay: chemical genetic growth profiling, strain panel (AID 1159580);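 note: tested at 20 µM; growth read once vehicle control cultures reached saturation at 30 °C; 1 = growth at the plate median or of vehicle wells; lower values mean less growth of the strain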
Conditions: growth OD

Measured: normalized growth

COc1cc(C(=O)NCc2ccc(OCCN(C)C)cc2)cc(OC)c1OC
inactive: S. cerevisiae deletion strains, locus YJL187C, strain SWE1, stronger effect = lower value 0.99 | S. cerevisiae deletion strains, locus YJR043C, strain POL32, stronger effect = lower value 0.984 | S. cerevisiae deletion strains, locus YJR066W, strain TOR1, stronger effect = lower value 0.929 | S. cerevisiae deletion strains, locus YKL009W, strain mrt4, stronger effect = lower value 1.01 | S. cerevisiae deletion strains, locus YKL068W, stronger effect = lower value 0.978 | S. cerevisiae deletion strains, locus YKL085W, strain MDH1 (second series), stronger effect = lower value 0.975 | S. cerevisiae deletion strains, locus YKL085W, strain MDH1, stronger effect = lower value 0.975 | S. cerevisiae deletion strains, locus YKL160W, strain elf1, stronger effect = lower value 0.947 | S. cerevisiae deletion strains, locus YKL190W, strain CNB1, stronger effect = lower value 0.986 | S. cerevisiae deletion strains, locus YKR001C, strain vps1, stronger effect = lower value 0.983 | S. cerevisiae deletion strains, locus YKR026C, strain gcn3, stronger effect = lower value 0.989 | S. cerevisiae deletion strains, locus YKR091W, strain srl3, stronger effect = lower value 0.993 | S. cerevisiae deletion strains, locus YLL001W, strain dnm1, stronger effect = lower value 1 | S. cerevisiae deletion strains, locus YLL026W, stronger effect = lower value 1 | S. cerevisiae deletion strains, locus YLL041C, strain sdh2, stronger effect = lower value 1 | S. cerevisiae deletion strains, locus YLR027C, strain aat2, stronger effect = lower value 0.996 | S. cerevisiae deletion strains, locus YLR039C, strain RIC1, stronger effect = lower value 0.954 | S. cerevisiae deletion strains, locus YLR058C, strain SHM2, stronger effect = lower value 0.97 | S. cerevisiae deletion strains, locus YLR102C, strain apc9, stronger effect = lower value 0.984 | S. cerevisiae deletion strains, locus YLR113W, strain HOG1, stronger effect = lower value 0.986 | S. cerevisiae deletion strains, locus YLR221C, strain rsa3, stronger effect = lower value 1.01 | S. cerevisiae deletion strains, locus YLR258W, strain gsy2, stronger effect = lower value 0.999 | S. cerevisiae deletion strains, locus YLR262C, strain YPT6 (second series), stronger effect = lower value 1.02 | S. cerevisiae deletion strains, locus YLR262C, strain YPT6, stronger effect = lower value 0.965 | S. cerevisiae deletion strains, locus YLR268W, strain sec22, stronger effect = lower value 0.971 | S. cerevisiae deletion strains, locus YLR320W, strain mms22, stronger effect = lower value 0.978 | S. cerevisiae deletion strains, locus YLR330W, strain CHS5, stronger effect = lower value 0.999 | S. cerevisiae deletion strains, locus YLR342W, strain FKS1 (second series), stronger effect = lower value 1.07 | S. cerevisiae deletion strains, locus YLR342W, strain FKS1, stronger effect = lower value 0.991 | S. cerevisiae deletion strains, locus YLR357W, strain rsc2, stronger effect = lower value 0.959 | S. cerevisiae deletion strains, locus YLR370C, strain arc18, stronger effect = lower value 0.99 | S. cerevisiae deletion strains, locus YLR371W, strain rom2, stronger effect = lower value 0.984 | S. cerevisiae deletion strains, locus YLR384C, strain iki3, stronger effect = lower value 1 | S. cerevisiae deletion strains, locus YLR418C, strain cdc73, stronger effect = lower value 1.01 | S. cerevisiae deletion strains, locus YML016C, strain PPZ1, stronger effect = lower value 0.991 | S. cerevisiae deletion strains, locus YML032C, strain rad52, stronger effect = lower value 0.987 | S. cerevisiae deletion strains, locus YML120C, strain ndi1, stronger effect = lower value 1.01 | S. cerevisiae deletion strains, locus YML124C, strain tub3, stronger effect = lower value 0.982 | S. cerevisiae deletion strains, locus YMR058W, strain fet3, stronger effect = lower value 1.02 | S. cerevisiae deletion strains, locus YMR078C, strain ctf18, stronger effect = lower value 0.984 | S. cerevisiae deletion strains, locus YMR125W, strain sto1, stronger effect = lower value 0.961 | S. cerevisiae deletion strains, locus YMR129W, stronger effect = lower value 1.01 | S. cerevisiae deletion strains, locus YMR205C, strain PFK2, stronger effect = lower value 0.992 | S. cerevisiae deletion strains, locus YMR223W, strain ubp8, stronger effect = lower value 1.03 | S. cerevisiae deletion strains, locus YMR231W, strain pep5, stronger effect = lower value 1 | S. cerevisiae deletion strains, locus YMR307W, strain GAS1, stronger effect = lower value 1.05 | S. cerevisiae deletion strains, locus YNL067W, strain RPL9B, stronger effect = lower value 0.972 | S. cerevisiae deletion strains, locus YNL071W, strain lat1, stronger effect = lower value 0.991 | S. cerevisiae deletion strains, locus YNL183C, strain NPR1, stronger effect = lower value 0.937 | S. cerevisiae deletion strains, locus YNL209W, strain ssb2, stronger effect = lower value 0.988 | S. cerevisiae deletion strains, locus YNL233W, strain BNI4, stronger effect = lower value 0.994 | S. cerevisiae deletion strains, locus YNL248C, strain rpa49, stronger effect = lower value 0.95 | S. cerevisiae deletion strains, locus YNL250W, strain rad50, stronger effect = lower value 0.977 | S. cerevisiae deletion strains, locus YNL271C, strain bni1, stronger effect = lower value 0.976 | S. cerevisiae deletion strains, locus YNL298W, strain CLA4, stronger effect = lower value 0.997 | S. cerevisiae deletion strains, locus YNL307C, strain MCK1, stronger effect = lower value 0.98 | S. cerevisiae deletion strains, locus YNL322C, strain KRE1 (second series), stronger effect = lower value 0.983 | S. cerevisiae deletion strains, locus YNL322C, strain KRE1, stronger effect = lower value 0.984 | S. cerevisiae deletion strains, locus YNR049C, strain mso1, stronger effect = lower value 1 | S. cerevisiae deletion strains, locus YNR052C, strain pop2, stronger effect = lower value 0.988 | S. cerevisiae deletion strains, locus YOL012C, strain htz1 1.41 | S. cerevisiae deletion strains, locus YOL147C, strain pex11, stronger effect = lower value 0.991 | S. cerevisiae deletion strains, locus YOR001W, strain rrp6, stronger effect = lower value 1.01 | S. cerevisiae deletion strains, locus YOR061W, strain CKA2, stronger effect = lower value 0.962 | S. cerevisiae deletion strains, locus YOR069W, strain VPS5, stronger effect = lower value 0.997 | S. cerevisiae deletion strains, locus YOR070C, strain gyp1, stronger effect = lower value 0.997 | S. cerevisiae deletion strains, locus YOR080W, strain dia2, stronger effect = lower value 0.997 | S. cerevisiae deletion strains, locus YOR083W, strain WHI5, stronger effect = lower value 0.927 | S. cerevisiae deletion strains, locus YOR106W, strain vam3, stronger effect = lower value 0.98 | S. cerevisiae deletion strains, locus YOR136W, strain idh2, stronger effect = lower value 0.98 | S. cerevisiae deletion strains, locus YOR144C, strain elg1, stronger effect = lower value 0.993 | S. cerevisiae deletion strains, locus YOR184W, strain ser1, stronger effect = lower value 0.985 | S. cerevisiae deletion strains, locus YOR231W, strain MKK1, stronger effect = lower value 0.984 | S. cerevisiae deletion strains, locus YOR265W, strain rbl2, stronger effect = lower value 1 | S. cerevisiae deletion strains, locus YOR270C, strain vph1, stronger effect = lower value 0.973 | S. cerevisiae deletion strains, locus YOR290C, strain snf2, stronger effect = lower value 0.972 | S. cerevisiae deletion strains, locus YOR316C, strain cot1, stronger effect = lower value 0.977 | S. cerevisiae deletion strains, locus YPL051W, strain arl3, stronger effect = lower value 0.982 | S. cerevisiae deletion strains, locus YPL055C, strain LGE1, stronger effect = lower value 0.931 | S. cerevisiae deletion strains, locus YPL078C, strain atp4, stronger effect = lower value 0.965 | S. cerevisiae deletion strains, locus YPL106C, strain sse1, stronger effect = lower value 0.935 | S. cerevisiae deletion strains, locus YPL240C, strain hsp82, stronger effect = lower value 0.995 | S. cerevisiae deletion strains, locus YPL256C, strain CLN2, stronger effect = lower value 0.97 | S. cerevisiae deletion strains, locus YPR119W, strain clb2, stronger effect = lower value 0.981 | S. cerevisiae deletion strains, locus YPR141C, strain kar3, stronger effect = lower value 0.969 | S. cerevisiae deletion strains, locus YPR163C, strain tif3, stronger effect = lower value 0.988 | S. cerevisiae deletion strains, locus YPR167C, strain met16, stronger effect = lower value 0.994 | S. cerevisiae deletion strains, strain wtn01, stronger effect = lower value 1 | S. cerevisiae strains, strain wild type, stronger effect = lower value 0.979
